An excerpt weighted towards active compounds, which were near 1.6% of everything screened.
KCNQ2 enhance – KCNQ2 (rat) channel potentiation; O88943; CHO-K1 KCNQ2, FluxOR thallium flux fluorescence; hits give high values; B-score at 10 µM; 310,000 tested, 0.54% active;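 active = fluorescence ratio B-score at least 3 SD of library B-scores, with initial fluorescence B-score within 3 of them, cut at about 5.3 in these data; same plate scores as AID 2156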;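 note: B-score of peak minus minimum over baseline fluorescence ratio after K+ and Tl+ stimulus; positive B-score means potentiation of KCNQ2 with more thallium influx and brighter signal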
KCNQ2 inh – inhibitors of rat KCNQ2 potassium channel; CHO-K1 KCNQ2, FluxOR thallium flux, 20 min; hits give low values; B-score at 10 µM; 310,000 tested, 1.1% active;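 active = fluorescence ratio B-score at most minus 3 library SDs, with starting brightness B-score within 2 library SDs, cut at about -5.5 in these data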
KCNQ2 block conf – rat KCNQ2 channel inhibition, confirmatory screen; KCNQ2-expressing cells, thallium flux; hits give low values; 1,000 tested, 57% active; activity change, negative = inhibition, % at 10 µM; shares compounds with KCNQ2 inh;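 note: 0% = vehicle wells and values are ratio percent relative to vehicle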
KCNQ1 spec – human KCNQ1 activity in KCNQ2 inhibitor specificity screen. AID 493026. KCNQ1-expressing cells, FluxOR thallium flux fluorescence; hits give low values. activity change, negative = inhibition, % at 10 µM. shares compounds with KCNQ2 inh. 1,000 tested, 15% active;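 active = activity change at least 3 SD of negative controls below their mean in both duplicate wells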;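 note: CHO cells stably transfected with KCNQ1 and depolarized by potassium stimulus; peak minus minimum fluorescence over baseline after thallium addition; 0% = vehicle negative control and -100% = blank without thallium stimulus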
Target sequence (P51787 whole entry, looked up): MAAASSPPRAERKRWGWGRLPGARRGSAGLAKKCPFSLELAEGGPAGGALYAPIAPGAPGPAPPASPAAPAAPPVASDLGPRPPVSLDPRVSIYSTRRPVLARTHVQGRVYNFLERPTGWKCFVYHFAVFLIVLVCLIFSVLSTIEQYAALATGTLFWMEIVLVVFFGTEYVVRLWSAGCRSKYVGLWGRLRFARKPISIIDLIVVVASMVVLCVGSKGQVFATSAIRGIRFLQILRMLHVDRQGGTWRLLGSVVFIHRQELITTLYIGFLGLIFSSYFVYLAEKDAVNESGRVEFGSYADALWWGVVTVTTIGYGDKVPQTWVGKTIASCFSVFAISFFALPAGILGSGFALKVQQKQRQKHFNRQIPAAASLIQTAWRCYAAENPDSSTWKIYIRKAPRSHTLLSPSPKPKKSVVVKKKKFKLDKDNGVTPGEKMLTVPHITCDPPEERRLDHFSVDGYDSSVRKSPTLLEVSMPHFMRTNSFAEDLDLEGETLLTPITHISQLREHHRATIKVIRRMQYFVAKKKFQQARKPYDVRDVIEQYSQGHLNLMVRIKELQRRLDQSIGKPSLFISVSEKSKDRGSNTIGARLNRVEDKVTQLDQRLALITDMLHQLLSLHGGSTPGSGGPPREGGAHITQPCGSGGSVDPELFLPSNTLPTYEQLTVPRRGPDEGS
CHO Tl ctr – activity in parental CHO cells lacking KCNQ2; shares compounds with KCNQ2 inh; thallium flux counter-screen; hits give low values; activity change, % at 10 µM; 1,000 tested, 14% active;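 note: 0% = vehicle negative controls with stimulus buffer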
KCNQ2 patch conf – rat KCNQ2 inhibition confirmed by electrophysiology; shares compounds with KCNQ2 inh; KCNQ2-expressing cells, automated patch clamp current; calls only at 10 µM; 550 tested, 49% active; AID 588531
Active calls of the source: *; i = inactive; nt = no result given; + = active, no number. Unless noted, the rule behind the calls is not given here.

SMILES | KCNQ2 enhance | KCNQ2 inh | KCNQ2 block conf | KCNQ1 spec | CHO Tl ctr | others
COC(=O)c1ccc2c(=O)n(Cc3ccc(C(=O)NCCCN4CCC(C)CC4)cc3)c(=S)[nH]c2c1 | 1.2 | i | nt | nt | nt
O=c1c2ccccc2nc(SCc2ccccc2)n1Cc1ccco1 | 0.28 | i | nt | nt | nt
CCCc1nc2ccccc2c(C(=O)OCC(=O)NCc2ccc3c(c2)OCO3)c1CC | nt | i | nt | nt | nt
COc1ccccc1C(=O)Nc1ccc(N2CCCCC2)cc1 | nt | i | nt | nt | nt
O=C(NCc1ccco1)c1csc(Nc2ccccc2Cl)n1 | -8.3 | -8.3* | i | i | i
Cc1ccc(S(=O)(=O)Nc2c(O)ccc3ccccc23)cc1 | 2.4 | i | nt | nt | nt
c1ccc(-c2ccccc2OCCCCn2ccnc2)cc1 | nt | i | nt | nt | nt
COc1ccc(-c2nnc(-c3ccc(F)cc3)o2)cc1 | 0.41 | i | nt | nt | nt
Cc1ccc(C)c(N(C(=O)c2ccco2)C(C(=O)NC2CCCC2)c2ccco2)c1 (stereo not given) | nt | i | nt | nt | nt
Cc1cc(NCc2ccccc2)nc2ccccc12 | 2 | i | nt | nt | nt
CCOC(=O)c1c(-c2ccccc2)csc1NC(=O)C(C)NCc1ccco1 (stereo not given) | -7.2 | -7.2* | -31%* | i | i | KCNQ2 patch conf=i
Cc1ccccc1OCC(=O)NCCC1=CCCCC1 | -7.3 | -7.3* | i | i | i
CCCn1c(SCC(=O)NCC)nc2sc3c(c2c1=O)CCC3 | nt | i | nt | nt | nt
Cc1ccc(NC(=O)N(Cc2cccnc2)Cc2ccco2)cc1C | nt | i | nt | nt | nt
Cn1cc([N+](=O)[O-])c(C(=O)Nc2cc(Oc3ccccc3)cc([N+](=O)[O-])c2)n1 | 1.6 | i | nt | nt | nt
COc1cc2[nH]c(Cl)c([N+](=O)[O-])c2cc1OC | 1.6 | i | nt | nt | nt
CCc1ccc(O)c(N=Cc2ccccc2O)c1 | nt | i | nt | nt | nt
O=C(CSC1=NCCN1)Nc1ccccc1[N+](=O)[O-] | nt | i | nt | nt | nt
Cc1ccc(F)cc1NC(=O)COC(=O)C1CCN(c2ccc(C(F)(F)F)cn2)CC1 | 0.12 | i | nt | nt | nt
CN(C)c1nc(NCc2ccccc2)nc(SCC(=O)Nc2ccccc2Cl)n1 | -6.9 | -6.9* | i | i | i
O=C(Nc1ccc(F)cc1)Nc1ccccc1N1CCCCC1 | 1.5 | i | nt | nt | nt
COc1cc(NS(=O)(=O)c2ccc(C)cc2)ccc1-n1cnnn1 | 1 | i | nt | nt | nt
CCc1nnc(N2C(=O)c3ccc(Oc4ccc([N+](=O)[O-])cc4)cc3C2=O)s1 | 1.5 | i | nt | nt | nt
CCN(CC)C(=O)c1c2c(nc3ccccc13)-c1ccccc1CC2 | -8.8 | -8.8* | i | i | i
Cc1ccccc1-n1c(C)nnc1SCC(=O)NC1CCCc2ccccc21 (stereo not given) | -7.7 | -7.7* | i | i | i
SMILES | KCNQ2 enhance | KCNQ2 inh | KCNQ2 block conf | KCNQ1 spec | CHO Tl ctr | others
CCN1CCCC1CNC(=O)C(=O)NCCc1ccc(OC)c(OC)c1 (stereo not given) | 0.39 | i | nt | nt | nt
O=C(OCc1ccc([N+](=O)[O-])cc1)c1cc(=O)c2ccccc2o1 | 0.68 | i | nt | nt | nt
Cc1nc(NCCc2cnc[nH]2)c2oc3ccccc3c2n1 | 0.94 | i | nt | nt | nt
CCN(CC)CCNC(=O)c1ccc(NC(=O)c2cn(-c3ccccc3)nc2-c2cccs2)cc1 | -12 | -12* | -42%* | -50%* | -37%* | KCNQ2 patch conf=+
O=C(COc1ccc(Cl)cc1)N(Cc1ccccc1)c1ccccn1 | -9.1 | -9.1* | i | i | i
COc1ccc(C(=O)N[C@H](C(=O)N2CCN(c3ccccc3F)CC2)C(C)C)cc1 | nt | i | nt | nt | nt
CCN1C(=O)CSC1=NC12CC3CC(CC(C3)C1)C2 | -7.8 | -7.8* | -32%* | -30%* | -30%* | KCNQ2 patch conf=i

Source: PubChem
